Measured values from PubChem BioAssay (NCI).
Values joined by “and” are separate entries in the source; they are usually repeats but may differ in a detail not shown here. Equal values may be shown once. The panel holds about 83,000 compounds, 20% with a hit somewhere; the sample as a whole holds those more often.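 Single-dose data. Exposure time 48 hours. Values below 10 considered active.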 Active and inactive are the calls of the source.

How the values were obtained:
Assay in all cases: NCI-60 one-dose screen, 48 h (100 = growth as untreated, 0 = no growth, -100 = all killed)
Settings in all cases: 10 µM unless noted
[1] = test system: SK-MEL-2 melanoma
[2] = test system: EKVX NSCLC
[3] = test system: SN12C renal
[4] = test system: UO-31 renal
[5] = test system: TK-10 renal
[6] = test system: ACHN renal
[7] = test system: CAKI-1 renal
[8] = test system: A498 renal
[9] = test system: CCRF-CEM leukemia
[10] = test system: MOLT-4 leukemia

SMILES	growth [1]	growth [2]	growth [3]	growth [4]	growth [5]	growth [6]	growth [7]	growth [8]	growth [9]	growth [10]
CC(=O)Oc1cc(C)c(OC(C)=O)c(C)c1C	102% (inactive)	95.8% (inactive)	98.9% (inactive)	88.2% (inactive)	124% (inactive)	100% (inactive)	77.4% (inactive)	109% (inactive)	100% (inactive)	109% (inactive)
Nc1c(S(=O)(=O)O)cc(Br)c2c1C(=O)c1ccccc1C2=O	91.8% (inactive)	101% (inactive)	107% (inactive) and 112% (inactive)	77.4% (inactive) and 67.5% (inactive)	102% (inactive) and 110% (inactive)	108% (inactive) and 107% (inactive)	101% (inactive) and 95% (inactive)	114% (inactive) and 96.6% (inactive)	98.3% (inactive)	99.7% (inactive) and 91.1% (inactive)
C(#CCN1CCOCC1)CCCN1CCOCC1	108% (inactive) and 117% (inactive)	104% (inactive) and 83.1% (inactive)	102% (inactive)	97.6% (inactive) and 89.6% (inactive)	109% (inactive) and 86.2% (inactive)	101% (inactive) and 98.3% (inactive)	98.1% (inactive) and 94.7% (inactive)	87.1% (inactive) and 104% (inactive)	107% (inactive)	109% (inactive) and 113% (inactive)
O=c1[nH]nnc2cc(Cl)ccc12	121% (inactive) and 144% (inactive)	105% (inactive) and 97.3% (inactive)	105% (inactive) and 100% (inactive)	70.5% (inactive) and 76.3% (inactive)	99.3% (inactive) and 105% (inactive)	97.6% (inactive) and 101% (inactive)	92.2% (inactive) and 95.8% (inactive)	106% (inactive)	114% (inactive) and 103% (inactive)	104% (inactive) and 95.9% (inactive)
COc1ccc(/C=C/C(=O)O)cc1OC	108% (inactive) and 101% (inactive)	106% (inactive) and 103% (inactive)	101% (inactive) and 105% (inactive)	100% (inactive) and 97.5% (inactive)	102% (inactive) and 92.5% (inactive)	104% (inactive) and 112% (inactive)	101% (inactive)	104% (inactive)	98.1% (inactive)	104% (inactive) and 108% (inactive)
CC1NC(C)c2ccc3ccccc3c2O1 (stereo not given)	100% (inactive)	123% (inactive)	99.1% (inactive)	69.4% (inactive)	110% (inactive)	98.3% (inactive)	96.7% (inactive)	84.8% (inactive)	97.9% (inactive)	105% (inactive)
O=[N+]([O-])c1ccc(N/N=C/C2CCCCCC2)c([N+](=O)[O-])c1	105% (inactive)	84.9% (inactive)	92% (inactive)	61.2% (inactive)	118% (inactive)	70.4% (inactive)	74.2% (inactive)	62.7% (inactive)	51.6% (inactive)	77.3% (inactive)
O=C1c2ccccc2C(c2ccccc2)C1c1ccccc1 (stereo not given)	91.1% (inactive)	80.2% (inactive)	93.5% (inactive)	79.4% (inactive)	124% (inactive)	98% (inactive)	72.3% (inactive)	102% (inactive)	72.2% (inactive)	87.8% (inactive)
Cc1onc(-c2c(F)cccc2Cl)c1-c1ncc(-c2ccc(Cl)cc2)o1	104% (inactive) and 80% (inactive)	53% (inactive)	71.9% (inactive) and 37.3% (inactive)	53.4% (inactive) and 37.7% (inactive)	84% (inactive) and 53.8% (inactive)	46.1% (inactive) and 31.3% (inactive)	14% (inactive) and 32% (inactive)	69.8% (inactive) and 85.8% (inactive)	41.5% (inactive)	42.4% (inactive) and 16.1% (inactive)
O=C1c2ccccc2CN1c1ccccc1	70.6% (inactive)	113% (inactive)	90.5% (inactive)	121% (inactive)	94.3% (inactive)	99% (inactive)	102% (inactive)	101% (inactive)	106% (inactive)	85.2% (inactive)
OC1CCCN(Cc2ccccc2)C1 (stereo not given)	115% (inactive)	116% (inactive)	98.5% (inactive)	88.5% (inactive)	97.4% (inactive)	106% (inactive)	105% (inactive)	96.2% (inactive)	98.4% (inactive)	92.5% (inactive)
CCc1ccccc1-n1[nH]c(C)c(C=N)c1=O	106% (inactive)	104% (inactive)	106% (inactive)	90% (inactive)	103% (inactive)	105% (inactive)	97.3% (inactive)	112% (inactive)	102% (inactive)	117% (inactive)
CCC/C(=N/NC(N)=O)c1ccco1	94.8% (inactive)	89.7% (inactive)	93% (inactive)	90.6% (inactive)	88.3% (inactive)	94.9% (inactive)	92.7% (inactive)	68.1% (inactive)	97.8% (inactive)	80.3% (inactive)
COc1ccccc1OCC(O)CO (stereo not given)	98.3% (inactive) and 110% (inactive)	102% (inactive) and 83.5% (inactive)	95.2% (inactive) and 103% (inactive)	87.6% (inactive) and 96.4% (inactive)	98% (inactive)	102% (inactive) and 110% (inactive)	90.8% (inactive)	98% (inactive) and 87.8% (inactive)	98.5% (inactive) and 97.1% (inactive)	144% (inactive) and 121% (inactive)
CCN(C)c1ccccc1	104% (inactive)	87.5% (inactive)	96.7% (inactive)	72.6% (inactive)	107% (inactive)	103% (inactive)	90.8% (inactive)	99.6% (inactive)	103% (inactive)	88.2% (inactive)
Cc1cc2ccccc2c2cc3ccccc3cc12	92.6% (inactive)	82.7% (inactive)	98.3% (inactive)	78.8% (inactive)	98.8% (inactive)	92.8% (inactive)	88.8% (inactive)	88.5% (inactive)	97% (inactive)	65.6% (inactive)
Clc1ccc(/C=C/c2ccc3ccccc3n2)cc1	10.7% (inactive) and 89.2% (inactive)	57.6% (inactive) and 58.7% (inactive) and 66.2% (inactive)	43.8% (inactive) and 97.7% (inactive) and 85.7% (inactive)	69.7% (inactive) and 68.4% (inactive) and 58.1% (inactive)	15.3% (inactive) and 132% (inactive) and 86.7% (inactive)	55.8% (inactive) and 93.3% (inactive) and 83% (inactive)	47.7% (inactive) and 68% (inactive) and 84.7% (inactive)	61% (inactive) and 135% (inactive) and 114% (inactive)	8.05% (active) and 97.1% (inactive) and 89.3% (inactive)	30.9% (inactive) and 41.9% (inactive) and 76% (inactive)
O=c1[nH]c(=S)[nH]n1C(=S)n1[nH]c(=S)[nH]c1=O	106% (inactive)	105% (inactive)	101% (inactive)	80.5% (inactive)	106% (inactive)	99.3% (inactive)	94.8% (inactive)	109% (inactive)	93.6% (inactive)	112% (inactive)
OCCS	108% (inactive)	98.8% (inactive)	107% (inactive)	98% (inactive)	84.7% (inactive)	111% (inactive)	105% (inactive)	66.4% (inactive)	100% (inactive)	92.2% (inactive)
Cc1c(Cl)c(C)c(Cc2c(C)c(Cl)c(C)c(Cl)c2O)c(O)c1Cl	1.72% (active)	3.88% (active)	8.8% (active)	7.71% (active)	25.1% (inactive)	3.3% (active)	4.14% (active)	-21.6% (active)	26.5% (inactive)	16.5% (inactive)
Nc1ccccc1SC1CC(=O)N(c2ccc(I)cc2)C1=O (stereo not given)	86.9% (inactive)	90.6% (inactive)	91.8% (inactive)	86.8% (inactive)	106% (inactive)	86% (inactive)	81.7% (inactive)	108% (inactive)	89.7% (inactive)	81.5% (inactive)
CN(C)C(=N)N=C(N)N	106% (inactive) and 25.1% (inactive)	113% (inactive)	95.3% (inactive) and 127% (inactive)	91.5% (inactive) and 106% (inactive)	119% (inactive) and 149% (inactive)	92.8% (inactive) and 115% (inactive)	115% (inactive)	128% (inactive) and 106% (inactive)	79.9% (inactive)	95.6% (inactive) and 131% (inactive)
